From PubChem BioAssay (NCI) come the findings set out here.

Structures are written as SMILES. About 83,000 compounds went through this panel and 20% of them were active in at least one assay; those are over-represented in the sample as a whole.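 Values shown are percent growth following 48 h exposure of cells in 96-well plates to a single concentration of compound; below 10 was considered active.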 The source made the active and inactive calls.

The test system of this assay is SK-MEL-5 melanoma. Briefly: NCI-60 one-dose screen, 48 h (100 = growth as untreated, 0 = no growth, -100 = all killed). Particulars: 10 µM unless noted.
Turning to `CN([O-])c1nc(N(C)[O-])nc(N2CCOCC2)n1.CN([O-])c1nc(N(C)[OH2+])nc(N2CCOCC2)n1.[Fe+3]`, the growth was 95.5% [100 µM] (inactive).

As to `CCOP(=O)(OCC)c1nc(-c2ccccc2)oc1NCc1cccnc1`, the growth is 103% (inactive).

`CCn1c(SCC(=O)c2ccc(Br)cc2)nnc1-c1ccncc1`: the growth was 98.9% (inactive).

For the compound `CCCCNc1ccc(C#N)c(OCCN(CC)CC)c1`, the growth is 93.9% (inactive).

For the compound `N#Cc1c(-c2ccc(Cl)cc2)nc(NN=Cc2cccc(O)c2)nc1N1CCOCC1`, the growth is 76.5% (inactive).

On to `CS(=O)(=O)Nc1cc(-c2ccc3ncnc(Nc4c(Cl)ccc5c4OCO5)c3c2)cnc1Cl`, for which the growth was -93% (active).

With `Fc1cccc(CNc2c3ccccc3nc3ccccc23)c1F`, the growth was 83% (inactive).

Take `COC(=O)CNC(=O)[C@H](Cc1ccccc1)NCc1ccncc1`: the growth was 101% (inactive).

As for `O=C(NCCCN1CCOCC1)c1cccc(N2C(=O)/C(=C/c3ccc(F)cc3)SC2=S)c1`, the growth was 97.3% (inactive).

In the case of `O=[N+]([O-])/C(=C/C=C/c1ccccc1)c1ccccc1`, the growth was 82.4% (inactive).

`Cn1cc(-c2csc(-c3c[nH]c4ccc(Br)cc34)n2)c2cnccc21`: the growth is -67.7% (active).

For `C=C(C)[C@@H]1CC[C@]2(C(=O)N3CCN(C)CC3)CC[C@]3(C)[C@H](CC[C@@H]4[C@@]5(C)CC(=C/c6ccncc6)/C(=N/O)C(C)(C)[C@@H]5CC[C@]43C)[C@@H]12`, the growth was 59.9% (inactive).

Take `COc1cc(N2C(=O)[C@H](O)C2c2ccc(SC)cc2)cc(OC)c1OC` (stereo partly drawn): the growth is -13.8% (active).

As for `CCCCC(=O)c1ccco1`, the growth is 98.8% (inactive).

Consider `C=C(C)[C@@H]1CC[C@]2(C)[C@H](CC=C3[C@@H]4[C@H](C)[C@@H](C)CC[C@]4(CO)CC[C@]32C)[C@@]1(C)CCCN`, for which the growth was 67.1% (inactive).

`COc1ccc2[nH]cc(-c3nc(-c4c[nH]c5ccncc45)cs3)c2c1`: the growth is 43.3% (inactive).

As to `Oc1ccc(CN2CCC(N3CCCCC3)CC2)c2cccnc12`, the growth is -29.4% (active).

With `CC(C)(C)c1cc(-c2nc3ccc(N4CCN(S(C)(=O)=O)CC4)cc3[nH]2)cc(C(C)(C)C)c1O`, the growth is 95.7% (inactive).

As to `COc1ccc2c(c1)c(-c1noc(C(=O)c3cn(C)c4ccc(Br)cc34)n1)cn2C`, the growth was 100% (inactive).

Consider `C[C@H](NC(=O)[C@@H](C)N)[C@H](Oc1ccc2c(cnn2-c2ccc(F)cc2)c1)c1ccc2c(c1)OCCO2`, for which the growth is -70% (active).

Take `C=C(C)[C@@H]1CC[C@]2(C(=O)O)CC[C@]3(C)[C@H](CC[C@@H]4[C@@]5(C)C[C@@H](Cc6cn(CCO[C@@H]7O[C@H](COC(C)=O)[C@H](OC(C)=O)[C@H](OC(C)=O)[C@H]7OC(C)=O)nn6)[C@H](O)C(C)(C)[C@@H]5CC[C@]43C)[C@@H]12`: the growth was 53.5% (inactive).

Turning to `CCN(CC)CCOc1ccc(-c2c(-c3ccccc3)c(=O)oc3ccccc23)cc1`, the growth was 71.6% (inactive).

Regarding `COc1ccc2c(O)c(/C=C3\N=Nc4ccccc43)oc2c1C[C@@H]1CCNC[C@H]1F`, the growth was 63.9% (inactive).

Consider `COc1cc(OC)cc(C2=C3CC[C@@H]4[C@H](CC[C@]5(C)C(=O)CC[C@@H]45)C3=CC3C(O)c4cccnc4N4C(=O)COC234)c1` (stereo partly drawn), for which the growth is 98.1% (inactive).

Turning to `CC(=O)N1N=C(c2ccc(Nc3nc(Nc4ccc(Cl)cc4)nc(Nc4ccc(Cl)cc4)n3)cc2)CC1c1ccco1` (stereo not drawn), the growth is 75.9% (inactive).

On to `CCS/C(Nc1ccccc1)=C(\C#N)C(=O)N/N=C/c1ccc(Cl)cc1Cl`, for which the growth is 12.4% (inactive).

As for `CCOC(=O)C(=Cc1cccc(Cl)c1)C(=O)OCC`, the growth was 53.5% (inactive).

As to `CN[C@]12CC3(C=CC(=O)C=C3)O[C@@]1(Cc1ccc(OC)cc1)N(C)C(=O)N2`, the growth is 43% (inactive).
